# Assay results reported in PubChem BioAssay (NCI).
# About 83,000 compounds went through this panel and 20% of them were active in at least one assay; those are over-represented in the sample as a whole.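 The endpoint reported here, percent growth, reads 100 for growth as untreated, 0 for no net growth and -100 for all cells dead.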 A number with no mark means an inactive call. The source made the active and inactive calls. How the source made its calls: active means growth percent below 10; inactive means the rest.
# Experiments:
# Test in all cases: NCI-60 one-dose screen, 48 h (100 = growth as untreated, 0 = no growth, -100 = all killed)
# Conditions in all cases: 10 µM unless noted
# [1] = tested on: SR leukemia
# [2] = tested on: RPMI-8226 leukemia
# [3] = tested on: OVCAR-8 ovarian
# [4] = tested on: OVCAR-5 ovarian
# [5] = tested on: OVCAR-4 ovarian
# [6] = tested on: SK-OV-3 ovarian
# [7] = tested on: IGROV1 ovarian
# [8] = tested on: OVCAR-3 ovarian
# [9] = tested on: HS 578T breast
# [10] = tested on: NCI/ADR-RES ovarian
SMILES,growth [1],growth [2],growth [3] [%],growth [4],growth [5],growth [6],growth [7],growth [8],growth [9],growth [10]
COc1ccc(-c2nnc(COc3ccc(NC(=O)Nc4ccc(Cl)c(C(F)(F)F)c4)cc3F)o2)cc1,-30.1% (active),-26.2% (active),14.5,8.75% (active),20.2%,22.1%,26%,-0.826% (active),19.1%,5.91% (active)
Cc1cc(C)c2c(=O)[nH]c(SCC(=O)Nc3cccc(S(=O)(=O)N(C)C)c3)nc2n1,70.8%,87.5%,106,97.4%,105%,103%,40.6%,111%,122%,105%
Cc1ccc(Oc2nc3ccccc3cc2-c2nnc(Cn3c(COc4ccccc4)nc4ccccc43)o2)cc1,-7.62% (active),-4.32% (active),25.5,87.7%,53.9%,77.3%,37.8%,35.7%,72.4%,34.6%
Cc1sc(N=Nc2ccc(N(C)C)cc2)[n+]([O-])c1C,98.2%,106%,101,107%,94.2%,104%,93.4%,96%,96.3%,–
O=S(=O)(NCCCNc1nccc(-c2c(-c3ccc(O)cc3)nc3sccn23)n1)c1ccc(F)cc1,3.07% (active),-13% (active),14.2,14.4%,14.9%,-4.21% (active),5.53% (active),23%,11.5%,48.9%
CCNc1nc(N2CC(=O)Nc3cc(OC)ccc32)c2ccccc2n1,24.3%,27.3%,18.1,20%,20.4%,27.4%,14.3%,-16.8% (active),7.61% (active),0.157% (active)
CCCCCCCCCCCCOB(OCCCCCCCCCCCC)OCCCCCCCCCCCC,89.8%,95.8%,101,110%,121%,-1.64% (active),107%,74.3%,107%,97.6%
FC(F)(F)c1cccc(-n2nnc3cnc(Nc4ccc(N5CCCCC5)cc4)nc32)c1,29.2%,90.9%,37.5,74.3%,-9.56% (active),80.2%,88.8%,82.4%,76.5%,76.9%
O=C(CNC(=O)c1cccc2ccccc12)Nc1ccccc1Oc1ccccc1,13.1%,19.8%,13.4,52.4%,36%,23.3%,32.1%,-30.5% (active),29.9%,10.3%
CCSc1nnc(NC(=O)Cc2ccc(Cl)cc2)s1,103%,116%,113,97.1%,107%,106%,-24.9% (active),106%,110%,104%
CCN(CC)CCCNc1nc(C)cc(Nc2ccc3nc(C)cc(N)c3c2)n1,110%,102%,106,102%,116%,89.9%,97.8%,106%,109%,101%
c1ccc(CCn2nnc3c(Nc4ccc(N5CCOCC5)cc4)ncnc32)cc1,36%,68.2%,86.2,88.1%,89.3%,93.1%,95.3%,85.9%,97.3%,78.8%
CCOC(=O)C1=C(CSC(=S)N(C2CCCCC2)C2CCCCC2)N(C)C(=O)NC1c1ccccc1 (centres undefined),29.9%,35.8%,49.2,92%,45%,71.4%,56.3%,56.1%,80.7%,64%
